Some test systems named below: SR leukemia; RPMI-8226 leukemia; OVCAR-8 ovarian; OVCAR-5 ovarian; OVCAR-4 ovarian; SK-OV-3 ovarian; IGROV1 ovarian; OVCAR-3 ovarian; NCI/ADR-RES ovarian; T-47D breast; BT-549 breast; MDA-MB-435 melanoma; MCF7 breast; HCT-116 colon; HCC-2998 colon; KM12 colon; MDA-MB-468 breast; HS 578T breast; SW-620 colon.
What all share (test): NCI-60 one-dose screen, 48 h (100 = growth as untreated, 0 = no growth, -100 = all killed)
What all share (settings): 10 µM unless noted

This is part of a sample that, as a whole, favours compounds with a hit. Of some 83,000 tested, about 20% had one in any assay.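 Treatment: one concentration, 48 hours, 96-well format. Scoring: percent growth, with anything below 10 considered active.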 Unmarked numbers belong to inactive results. Calls of active or inactive are those of the source.

`COc1cc(-c2cc(-c3cccc(OCC(=O)O)c3)[nH]c(=O)c2C#N)cc(OC)c1OC`: the growth in the experiment with SR leukemia is 83.6%; in the experiment on RPMI-8226 leukemia, 98.6%; in the experiment on OVCAR-8 ovarian, 102%; in the experiment with OVCAR-5 ovarian, 96.8%; in the experiment with OVCAR-4 ovarian, 98.2%; in the experiment with SK-OV-3 ovarian, 100%. In addition, the growth was 109% in the experiment with IGROV1 ovarian; 110% with OVCAR-3 ovarian; 104% in the experiment with NCI/ADR-RES ovarian; 103% with T-47D breast; 100% in the experiment on BT-549 breast; 106% with MDA-MB-435 melanoma. The growth was 97.1% in the experiment on MCF7 breast, 92.8% in the experiment on HCT-116 colon, 110% in the experiment with HCC-2998 colon and 105% with KM12 colon.
Regarding `Cc1ccc2c(N)c(C(=O)Nc3ccc(OC(F)(F)F)cc3)sc2n1`, the growth in the experiment on SR leukemia is 56.5%; with RPMI-8226 leukemia, 46.9%; with OVCAR-8 ovarian, 76.2%; in the experiment on OVCAR-5 ovarian, 84.5%; in the experiment on OVCAR-4 ovarian, 52.1%; in the experiment on SK-OV-3 ovarian, 68.2%. Moreover, the growth with IGROV1 ovarian is 61.5%; in the experiment on OVCAR-3 ovarian, 83%; in the experiment with NCI/ADR-RES ovarian it was 52.4%; in the experiment on T-47D breast, 27.3%; in the experiment with BT-549 breast, 86.8%; in the experiment with MDA-MB-435 melanoma, 68.9%. Besides, the growth was 39.4% in the experiment with MCF7 breast; 58.8% in the experiment with HCT-116 colon; 90.9% in the experiment with HCC-2998 colon; 66.5% with KM12 colon; 15.9% with MDA-MB-468 breast.
Turning to `O=c1c2ccccc2nc(-c2ccccc2)n1/N=C/c1ccc2ccccc2c1`, the growth is 11.5% in the experiment on SR leukemia; 39% with RPMI-8226 leukemia; 50.6% in the experiment with OVCAR-8 ovarian; 69.4% with OVCAR-5 ovarian; 85.8% with OVCAR-4 ovarian; 68.5% in the experiment with SK-OV-3 ovarian. The growth in the experiment with IGROV1 ovarian was 55.6%; with OVCAR-3 ovarian, 67.4%; with NCI/ADR-RES ovarian, 53.5%; with T-47D breast, 56.4%; in the experiment on BT-549 breast it was 51.8%; with MDA-MB-435 melanoma it was 55%. Besides, the growth with MCF7 breast is 34.2%; in the experiment with HCT-116 colon, 22.1%; with HCC-2998 colon, 57.5%; with KM12 colon it was 45%; with MDA-MB-468 breast, 67.2%.
`CSc1ccc(C(=O)Nc2ccc3nn(/C(C#N)=C/c4ccccn4)nc3c2)cc1`: the growth was -3.69% (active) with SR leukemia; -42.5% (active) in the experiment on RPMI-8226 leukemia; -1.48% (active) in the experiment on OVCAR-8 ovarian; -86.2% (active) with OVCAR-5 ovarian; 15.8% in the experiment with OVCAR-4 ovarian; 30.8% in the experiment with SK-OV-3 ovarian. Further, the growth was -83% (active) in the experiment with IGROV1 ovarian; -92.6% (active) in the experiment on OVCAR-3 ovarian; 2.33% (active) in the experiment on NCI/ADR-RES ovarian; -26% (active) in the experiment with T-47D breast; -90.1% (active) in the experiment on BT-549 breast; -44.9% (active) in the experiment with MDA-MB-435 melanoma. Also, the growth in the experiment on MCF7 breast was -78.6% (active); in the experiment with HCT-116 colon, -93.8% (active); with HCC-2998 colon, -99.8% (active); in the experiment on KM12 colon, -43.6% (active); in the experiment with MDA-MB-468 breast, -90.7% (active).
As to `Cc1ccc(NC(=O)[C@]23CCC(C)(C)CC2C2=CCC4[C@@]5(C)C[C@@H](O)[C@H](O)[C@@](C)(CO)C5CC[C@@]4(C)[C@]2(C)CC3)cc1` (stereo partly drawn), the growth was -11.8% (active) in the experiment on SR leukemia; -29.1% (active) with RPMI-8226 leukemia; 44.9% in the experiment on OVCAR-8 ovarian; 6.37% (active) with OVCAR-5 ovarian; 38.7% in the experiment on OVCAR-4 ovarian; 28.4% in the experiment on SK-OV-3 ovarian. Further, the growth in the experiment with IGROV1 ovarian was 54.3%; in the experiment on OVCAR-3 ovarian, 41.2%; in the experiment with HS 578T breast it was 32.4%; with NCI/ADR-RES ovarian, 31.4%; with T-47D breast it was 10.4%; in the experiment with BT-549 breast it was 0.29% (active). The growth was 40.1% in the experiment on SW-620 colon; 4.26% (active) with MCF7 breast; 6.55% (active) in the experiment on HCT-116 colon; -6.83% (active) in the experiment on HCC-2998 colon; -22.3% (active) in the experiment with KM12 colon; 0.813% (active) with MDA-MB-468 breast.
Take `CC1(C)CC[C@]2(C(=O)O)CC[C@]3(C)C(=CCC4[C@@]5(C)C[C@@H](O)[C@@H]6OC(c7ccccc7F)OC[C@@]6(C)C5CC[C@]43C)C2C1` (stereo partly drawn): the growth was 7.37% (active) in the experiment on SR leukemia; 10% in the experiment on RPMI-8226 leukemia; 12% in the experiment on OVCAR-8 ovarian; 28.2% in the experiment with OVCAR-5 ovarian; 30.7% in the experiment on OVCAR-4 ovarian; 12.7% in the experiment on SK-OV-3 ovarian. Moreover, the growth is 20% in the experiment with IGROV1 ovarian; -11% (active) in the experiment with OVCAR-3 ovarian; 21.6% with HS 578T breast; 6.19% (active) in the experiment on NCI/ADR-RES ovarian; 21.3% in the experiment with T-47D breast; -15.9% (active) in the experiment on BT-549 breast. The growth with SW-620 colon is 14.6%; in the experiment on MCF7 breast it was 4.83% (active); in the experiment on HCT-116 colon, -0.989% (active); with HCC-2998 colon it was 11.1%; in the experiment on KM12 colon, 7.3% (active); with MDA-MB-468 breast, 5.82% (active).
Turning to `O=c1[nH]n(C(=S)N/N=C/c2ccccc2Cl)c(=O)c2ccccc12`, the growth in the experiment on SR leukemia was -13.8% (active); with RPMI-8226 leukemia, -1.71% (active); in the experiment on OVCAR-8 ovarian, 4.91% (active); in the experiment on OVCAR-5 ovarian it was 9.48% (active); in the experiment with OVCAR-4 ovarian it was 33%; in the experiment with SK-OV-3 ovarian, 23.4%. For the same compound, the growth in the experiment with IGROV1 ovarian was 7.53% (active); in the experiment on OVCAR-3 ovarian it was 24%; in the experiment with NCI/ADR-RES ovarian, -9.23% (active); with T-47D breast it was 12.2%; with BT-549 breast it was -57.5% (active); with MDA-MB-435 melanoma it was 22.4%. For the same compound, the growth in the experiment with MCF7 breast is 10.7%; in the experiment on HCT-116 colon it was -83.4% (active); in the experiment on HCC-2998 colon it was -36.5% (active); with KM12 colon, 8.85% (active); in the experiment with MDA-MB-468 breast, -26.7% (active).
`COc1c(F)ccc(C(=O)Nc2ccc3nc(NC(=O)C4CCCN(S(=O)(=O)c5cccc(Cl)c5)C4)sc3c2)c1F` (stereo not drawn): the growth in the experiment on SR leukemia is 44.5%; with RPMI-8226 leukemia it was 42.8%; in the experiment on OVCAR-8 ovarian it was 98.8%; with OVCAR-5 ovarian, 102%; with OVCAR-4 ovarian it was 83.1%; in the experiment with SK-OV-3 ovarian, 105%. For the same compound, the growth in the experiment with IGROV1 ovarian was 81.6%; in the experiment on OVCAR-3 ovarian, 105%; in the experiment on HS 578T breast, 62.6%; with NCI/ADR-RES ovarian, 80.5%; in the experiment on T-47D breast, 53.1%; in the experiment on BT-549 breast it was 76%. In addition, the growth is 98.6% in the experiment on SW-620 colon; 64.4% in the experiment on HCT-116 colon; 102% in the experiment on HCC-2998 colon; 82.2% in the experiment on KM12 colon; 88.8% with MDA-MB-468 breast.
For the compound `CCOC(=O)C1=C(N)N(c2ccccc2)C2=C(C(=O)CC(C)(C)C2)C1c1ccc(Cl)cc1Cl` (stereo not drawn), the growth with SR leukemia was 10.1%; with RPMI-8226 leukemia, 7.77% (active); with OVCAR-8 ovarian, 36.7%; in the experiment with OVCAR-5 ovarian, 56.9%; with OVCAR-4 ovarian, 25.3%; in the experiment on SK-OV-3 ovarian, 34.5%. Further, the growth in the experiment on IGROV1 ovarian was 59.4%; with OVCAR-3 ovarian, 33.3%; in the experiment with NCI/ADR-RES ovarian, 23.6%; in the experiment on T-47D breast it was 20.9%; in the experiment on BT-549 breast it was 33.4%; with MDA-MB-435 melanoma, 29.5%. The growth in the experiment on MCF7 breast was 9.22% (active); in the experiment with HCT-116 colon it was 13.6%; with HCC-2998 colon, 37.5%; with KM12 colon, 18.7%.
